Measurements: PubChem BioAssay (NCATS)
Records with an inconclusive call do not appear. The source made the active and inactive calls. Calls come from the whole dose curve; as a rule, active = well fitted curve in the direction sought with a large enough effect; inconclusive = small, poorly fitted or top-dose-only effect, or another doubt; inactive = no such curve, though single readings can be large; an effect the other way counts as inactive or inconclusive.

Assays:
[1] = Quantitative High-Throughput drug screen in 47 multiple myeloma cell lines against the NCATS MIPE library collection: FR4_PLB cell viability assay (AID 1918924; note: nearly all actives have a fitted effect of over 35% in size; note: potency is the fitted concentration of half-maximal effect)
In short: (§1)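 Steps: seed 500 cells per well; pin-transfer MIPE 4.0 library; incubate 48 h at 37C, 5% CO2, humidified; add CellTiter-Glo, 5 min room temperature; read luminescence.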

[2] = Quantitative High-Throughput drug screen in 47 multiple myeloma cell lines against the NCATS MIPE library collection: EJM_DSMZ cell viability assay (AID 1918926; note: nearly all actives have a fitted effect of over 30% in size; note: potency is the fitted concentration of half-maximal effect)
In short: (§2)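 CellTiter-Glo ATP luminescence gave viability after 48 h compound treatment at 37C of 500 multiple myeloma cells per well. Normalisation used DMSO-only wells as 100% and media-only wells as 0% viability; primary qHTS of approved and investigational drugs.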

[3] = Quantitative High-Throughput drug screen in 47 multiple myeloma cell lines against the NCATS MIPE library collection: AMO1_DSMZ cell viability assay (AID 1918927; note: nearly all actives have a fitted effect of over 30% in size; note: potency is the fitted concentration of half-maximal effect)
In short: as §2

[4] = Quantitative High-Throughput drug screen in 47 multiple myeloma cell lines against the NCATS MIPE library collection: KMM1_JCRB cell viability assay (AID 1918960); note: nearly all actives have a fitted effect of over 30% in size; note: potency is the fitted concentration of half-maximal effect
In short: (§3)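 CellTiter-Glo luminescence after 48 h exposure gives viability, scaled between DMSO-only (100%) and media-only (0%) controls. Library compounds are pinned onto 500 myeloma cells per well, incubated at 37C with 5% CO2.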

[5] = Quantitative High-Throughput drug screen in 47 multiple myeloma cell lines against the NCATS MIPE library collection: KHM11_PLB cell viability assay (AID 1918962); note: nearly all actives have a fitted effect of over 35% in size; note: potency is the fitted concentration of half-maximal effect
In short: as §1

[6] = Quantitative High-Throughput drug screen in 47 multiple myeloma cell lines against the NCATS MIPE library collection: JIM3_ECACC cell viability assay (AID 1918963; note: nearly all actives have a fitted effect of over 35% in size; note: potency is the fitted concentration of half-maximal effect)
In short: as §1

[7] = Quantitative High-Throughput drug screen in 47 multiple myeloma cell lines against the NCATS MIPE library collection: ARP1_JJKsccF8 cell viability assay (AID 1918928; note: nearly all actives have a fitted effect of over 40% in size)
In short: as §3

[8] = Quantitative High-Throughput drug screen in 47 multiple myeloma cell lines against the NCATS MIPE library collection: Karpas620_DSMZ cell viability assay (AID 1918959); note: nearly all actives have a fitted effect of over 30% in size; note: potency is the fitted concentration of half-maximal effect
In short: as §1

[9] = Quantitative High-Throughput drug screen in 47 multiple myeloma cell lines against the NCATS MIPE library collection: JIM1_ECACC cell viability assay (AID 1918964; note: potency is the fitted concentration of half-maximal effect)
In short: as §2

[10] = Quantitative High-Throughput drug screen in 47 multiple myeloma cell lines against the NCATS MIPE library collection: KMS12PE_JCRB cell viability assay (AID 1918972); note: nearly all actives have a fitted effect of over 30% in size; note: potency is the fitted concentration of half-maximal effect
In short: (§4)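 CellTiter-Glo luminescence (ATP) after 48 h compound exposure, 37C/5% CO2; 500 cells/well; MIPE 4.0 approved/investigational drugs pinned in; DMSO = 100%, media only = 0% viability.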

[11] = Quantitative High-Throughput drug screen in 47 multiple myeloma cell lines against the NCATS MIPE library collection: Delta47_JCRB cell viability assay (AID 1918925; note: potency is the fitted concentration of half-maximal effect; nearly all actives have a fitted effect of over 45% in size)
In short: as §2

[12] = Quantitative High-Throughput drug screen in 47 multiple myeloma cell lines against the NCATS MIPE library collection: ARD_JJKsccE7 cell viability assay (AID 1918929; note: potency is the fitted concentration of half-maximal effect)
In short: as §2

[13] = Quantitative High-Throughput drug screen in 47 multiple myeloma cell lines against the NCATS MIPE library collection: Karpas417_ECACC cell viability assay (AID 1918961); conditions: Karpas417 myeloma viability, CellTiter-Glo ATP luminescence, 48 h; viability (% of DMSO): at 45.8 µM (top of the series); note: potency is the fitted concentration of half-maximal effect
In short: as §4

[14] = Quantitative High-Throughput drug screen in 47 multiple myeloma cell lines against the NCATS MIPE library collection: JJN3_DSMZ cell viability assay (AID 1918966; note: potency is the fitted concentration of half-maximal effect; nearly all actives have a fitted effect of over 50% in size)
In short: as §2

[15] = Quantitative High-Throughput drug screen in 47 multiple myeloma cell lines against the NCATS MIPE library collection: H1112_PLB cell viability assay (AID 1918967; note: nearly all actives have a fitted effect of over 30% in size; note: potency is the fitted concentration of half-maximal effect)
In short: as §2

[16] = Quantitative High-Throughput drug screen in 47 multiple myeloma cell lines against the NCATS MIPE library collection: KMS27_JCRB cell viability assay (AID 1918970); note: nearly all actives have a fitted effect of over 30% in size; note: potency is the fitted concentration of half-maximal effect
In short: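 Viability inhibition screen, 48 h compound exposure, luminescent ATP read-out.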

[17] = Quantitative High-Throughput drug screen in 47 multiple myeloma cell lines against the NCATS MIPE library collection: KMS12BM_JCRB cell viability assay (AID 1918971); note: nearly all actives have a fitted effect of over 35% in size; note: potency is the fitted concentration of half-maximal effect
In short: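 Approved and investigational drugs from MIPE 4.0 were added by pin tool to 500 cells per well. After 48 hours at 37C, ATP-based CellTiter-Glo luminescence indicated remaining viability.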

[18] = Quantitative High-Throughput drug screen in 47 multiple myeloma cell lines against the NCATS MIPE library collection: INA6_PLB cell viability assay (AID 1918965; note: nearly all actives have a fitted effect of over 55% in size; note: potency is the fitted concentration of half-maximal effect)
In short: as §4

[19] = Quantitative High-Throughput drug screen in 47 multiple myeloma cell lines against the NCATS MIPE library collection: Karpas25_ECACC cell viability assay (AID 1918968)
In short: as §2

[20] = Quantitative High-Throughput drug screen in 47 multiple myeloma cell lines against the NCATS MIPE library collection: KMS20_JCRB cell viability assay (AID 1918973); note: potency is the fitted concentration of half-maximal effect; nearly all actives have a fitted effect of over 45% in size
In short: as §2

SMILES	Potency [1]	Potency [2]	Potency [3]	Potency [4]	Potency [5]	Potency [6]	Potency [7]	Potency [8]	Potency [9]	Potency [10]	Potency [11]	Potency [12]	Potency [13]	Potency [14]	Potency [15]	Potency [16]	Potency [17]	Potency [18]	Potency [19]	Potency [20]
O=c1cc(-c2ccccc2)oc2cc(O)cc(O)c12	inactive	inactive	16.6 µM (active)	20.9 µM (active)	inactive	16.6 µM (active)														
O=c1[nH]cnc2c1ncn2[C@H]1CC[C@@H](CO)O1	inactive	inactive	inactive	inactive	inactive	inactive	inactive	inactive	inactive	inactive										
COc1ccc2c(Oc3ccc(NC(=O)c4c(C)n(CC(C)(C)O)n(-c5ccccc5)c4=O)cc3F)ccnc2c1	26.4 µM (active)							23.5 µM (active)		26.4 µM (active)	23.5 µM (active)	20.9 µM (active)	inactive	8.33 µM (active)	20.9 µM (active)	20.9 µM (active)	33.2 µM (active)			
OC[C@H]1O[C@@H](Oc2cc(O)cc(C=Cc3ccc(O)cc3)c2)[C@H](O)[C@@H](O)[C@H]1O	inactive	4.69 µM (active)	inactive			inactive		inactive		inactive						inactive	inactive			
NC1CCC(Nc2nc(Nc3ccc(C(=O)N4CCCCC4)cc3)c3ncn(-c4cccc(F)c4)c3n2)CC1 (stereo not given)	inactive	inactive	inactive	inactive		inactive		inactive		inactive		inactive	inactive		inactive		inactive			
O=c1c(O)c(-c2ccc(O)cc2)oc2cc(O)cc(O)c12	inactive		9.35 µM (active)	16.6 µM (active)				18.7 µM (active)		16.6 µM (active)	20.9 µM (active)	13.2 µM (active)	16.6 µM (active)		20.9 µM (active)			16.6 µM (active)	9.35 µM (active)	14.8 µM (active)
Cc1cccc(Nc2nc(-c3ccncc3)cs2)c1	18.7 µM (active)		11.8 µM (active)	23.5 µM (active)		20.9 µM (active)				14.8 µM (active)	18.7 µM (active)				18.7 µM (active)	18.7 µM (active)		18.7 µM (active)		
O=c1c(-c2ccc(O)cc2)coc2cc(O)ccc12	inactive	inactive	inactive	inactive		inactive			inactive	inactive		inactive	inactive		inactive	inactive		inactive		
CO[C@@H](C(=O)N1Cc2[nH]nc(NC(=O)c3ccc(N4CCN(C)CC4)cc3)c2C1)c1ccccc1	23.5 µM (active)		4.69 µM (active)	7.43 µM (active)	10.5 µM (active)	4.69 µM (active)			16.6 µM (active)		6.62 µM (active)					23.5 µM (active)		0.372 µM (active)	16.6 µM (active)	16.6 µM (active)
O=c1cc(N2CCOCC2)oc2c(-c3cccc4c3sc3ccccc34)cccc12	20.9 µM (active)		5.26 µM (active)	5.9 µM (active)	5.9 µM (active)	3.32 µM (active)		16.6 µM (active)	2.96 µM (active)	11.8 µM (active)	3.32 µM (active)	11.8 µM (active)			16.6 µM (active)	18.7 µM (active)	16.6 µM (active)	2.96 µM (active)	4.18 µM (active)	13.2 µM (active)
